VACV Venus inh = qHTS for Stage-Specific Inhibitors of Vaccinia Orthopoxvirus: Venus Reporter Primary qHTS; Vaccinia virus Venus reporter expression, fluorescence; Potency, µM (top dose mostly 36.5 µM), actives largely listed as inhibitors; 330,000 compounds, 0.46% hits; calls by dose curve; tested in A549 cells; note: nearly all actives have a fitted effect of over 30% in size
VACV mCherry inh = qHTS for Stage-Specific Inhibitors of Vaccinia Orthopoxvirus: mCherry Reporter Primary qHTS | 310,000 compounds, 0.63% hits | Potency, µM (doses to about 36.5 µM), most hits filed as inhibitors | Vaccinia virus mCherry reporter infection, fluorescence; calls by dose curve; tested in A549 cells; note: nearly all actives have a fitted effect of over 35% in size
Pf growth 48h = Primary qHTS for delayed death inhibitors of the malarial parasite plastid, 48 hour incubation | P. falciparum luciferase growth in erythrocytes, 48 h | Potency, µM (top dose mostly 28.7 µM), hits mostly inhibitors | 310,000 compounds, 5.9% hits
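Luciferase-expressing parasites in RBCs, 2% Hct / 0.1% parasitemia final; RPMI 1640 + 0.5% Albumax; 37 C, 5% CO2, one generation; luminescence read-out, lower signal = inhibition.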
NS1 function inh = qHTS Assay for Inhibitors of Influenza NS1 Protein Function. 270,000 compounds, 0.4% hits. Potency, µM (series often up to 46.1 µM). AID 2326, 2010; calls by dose curve; note: actives are rising curves; nearly all actives have a fitted effect of over 50% in size
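Recovery from NS1-induced slow growth read by OD600 in budding yeast switched to galactose assay medium (pH 6.0, -URA) at 1:100 dilution. Compound 23 nl per well; the matching strain lacking NS1 serves as control.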
HCV inh = qHTS Assay for Inhibitors of Hepatitis C Virus (HCV). Huh7.5.1 HCVcc-Cre infection, luciferase reporter, 44 h. AID 651820, 2012. Potency, µM (highest dose often 41.8 µM), most hits filed as inhibitors. 340,000 compounds, 3.4% hits
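Cells seeded at 1,000/well and cultured 4 h, then compounds added followed by HCVcc-Cre virus (~0.5 moi). After 44 h further culture, luciferase substrate was added, plates held 15 min at room temperature, and luminescence read for 15 sec.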
Pf growth 96h = Primary qHTS for delayed death inhibitors of the malarial parasite plastid, 96 hour incubation; P. falciparum luciferase reporter growth, 96 h; Potency, µM (top dose mostly 28.7 µM), actives largely listed as inhibitors; 320,000 compounds, 6.9% hits; AID 504834, 2011
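Readout is luminescence from an integrated firefly luciferase in P. falciparum. Red cells, 2% hematocrit and 0.05% parasitemia final, were cultured with compound through two parasite generations (96 hours) at 37 C, 5% CO2.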
HCV confirm = qHTS Assay for Inhibitors of Hepatitis C Virus (HCV): Confirmation Assay for Cherry-picked Compounds | shares compounds with HCV inh | HCVcc-Cre infectious virus cell assay, luciferase, inhibition | 640 compounds, 78% hits | Potency, µM (doses to about 41.8 µM), hits mostly inhibitors; note: nearly all actives have a fitted effect of over 80% in size
HCV cytotox = qHTS Assay for Inhibitors of Hepatitis C Virus (HCV): Cytotoxicity Counterscreen for Cherry-picked Compounds; shares compounds with HCV inh; HCV host cell line cytotoxicity counterscreen; Potency, µM (doses to about 41.8 µM), actives largely listed as inhibitors; 640 compounds, 22% hits;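 note: 44 h compound exposure; nearly all actives have a fitted effect of over 55% in size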
A number is an active result; - = inactive; ? = inconclusive; . = no result shown; [ ] = another dose, or the depositor's remark. Only some compounds are listed: those with a hit (about 11% of all), similar ones and a draw of the others. Unless noted, calls come from the whole dose curve; as a rule, active = well fitted curve in the direction sought with a large enough effect; inconclusive = small, poorly fitted or top-dose-only effect, or another doubt; inactive = no such curve, though single readings can be large; an effect the other way counts as inactive or inconclusive.

SMILES	VACV Venus inh	VACV mCherry inh	Pf growth 48h	NS1 function inh	HCV inh	Pf growth 96h	HCV confirm	HCV cytotox
CCOC(=O)Cn1c(=O)c2c(nc3n2CC(C)CN3Cc2ccccc2)n(C)c1=O (stereo unspecified)	.	.	-	-	-	?	.	.
COc1ccc(OCc2cccc(C(=O)NN)c2)cc1	-	-	-	-	-	-	.	.
O=[N+]([O-])c1ccc(COc2ccccc2/C=N/O)cc1	-	-	-	-	?	-	.	.
CC(C)c1ccccc1NC(=O)Cn1c(-c2ccccc2Cl)nc2ccccc21	-	-	-	-	2.51µM	-	?	-
CCOC(=O)[C@H]1[C@H]2COc3ccccc3[C@@H]2N2C(=O)c3cc(OC)c(OC)cc3NC(=O)[C@@]12C	-	-	?	.	-	?	.	.
O=C(O)CCN1C(=O)C2C3C=CC(C2C1=O)C1C(=O)N(CCC(=O)O)C(=O)C31 (stereo unspecified)	.	.	-	-	-	-	.	.
CNc1nc2cc([N+](=O)[O-])c([N+](=O)[O-])cc2nc1NC	-	-	?	-	?	-	19.9µM	?
COc1ccc(N/N=C(/N=Nc2nc(C)cc(=O)[nH]2)c2ccccc2)cc1	-	-[1.46 µM]	1.65µM	-	4.47µM	.	7.91µM	11.2µM
CCN1/C(=C/c2ccc3cc(C)cc(C)c3[n+]2CC)Sc2cc(C)ccc21	.	.	11.7µM	.	7.08µM	-	7.91µM	7.91µM
Cc1ccccc1S(=O)(=O)Nc1ncnc2scc(-c3ccccc3)c12	-	-	-	-	-	-	.	.
CCCn1c(=NC(=O)c2ccco2)c(C(=O)OCC)cc2c(=O)n3ccccc3nc21	-	-	-	-	?	-	?	-
CC(C)(C)C1CCc2c(sc(NC(=O)c3ccco3)c2C(N)=O)C1 (stereo unspecified)	-	-	-	?	-	?	.	.
O=C(NC12CC3CC(CC(C3)C1)C2)N1CCN(c2ncccn2)CC1	-	-	-	-	-	?	.	.
CSCCC(NC(=O)c1cc(C)oc1C)C(=O)O (stereo unspecified)	.	.	-	-	-	.	.	.
CCc1nn2cc(C(=O)c3ccccc3O)cnc2c1-c1ccc(F)cc1	-	-	?	-	?	?	11.2µM	-
Cc1cc(C(=O)CSc2nnc(-c3ccco3)o2)c(C)n1Cc1ccco1	-	-	-	-	?	?	15.8µM	?
COc1cc(S(=O)(=O)N2CCN(C(=O)c3cccs3)CC2)ccc1NC(C)=O	-	-	.	.	.	.	.	.
CCOC(=O)C1(Cc2ccccc2C(F)(F)F)CCN(C2CCN(C(C)C)CC2)CC1	.	.	-	-	3.16µM	14.7µM	11.2µM	-
CC(C)NC1CCC(Nc2ccnc3cc(Cl)ccc23)CC1 (stereo unspecified)	-	-	.	.	2.82µM	.	3.96µM	-
CC1CCC(=NNC(=O)Cc2ccccc2)CC1 (stereo unspecified)	-	-	?	-	-	?	.	.
CCOc1ccccc1CNC(=O)c1ccc(Sc2ccc(Cl)cc2)c(NC(C)=O)c1	-	-	-	-	?	?	12.5µM	-
CCn1nnc(-c2ccccc2NC(=O)C(F)(F)F)n1	-	-	-	-	?	?	?	-
O=Cc1c(Cl)nc2ccccn12	-	-	-	-	-	-	.	.
COCCCn1c(SCc2ccccc2)nc2cc(OC)c(OC)cc2c1=N	.	.	13.1µM	-	?	?	14.1µM	-
CC1CCN(CCCNC(=O)c2cn(C)c3ccc(S(=O)(=O)N(C)C4CCCCC4)cc3c2=O)CC1	-	-	.	.	.	.	.	.
Cc1ccnc(NS(=O)(=O)c2ccc(NC(=O)c3ccccc3F)cc2)n1	.	.	-	-	-	?	.	.
Cn1c(SCC(=O)NCC2CCCO2)ncc(C(=O)Nc2ccccc2)c1=O (stereo unspecified)	-	-	-	.	5.01µM	?	-	-

Assay outcomes deposited in PubChem BioAssay by National Center for Advancing Translational Sciences (NCATS).
